From PubChem
Sampled rows, rich in hits. Any-hit rate of the full collection: about 3.8%.
HSF1 activator – HSF-1 activators, primary screen, NIH3T3-HGL cells, MG132 stress, luminescence, single point. NIH3T3-HGL HSF-1 luciferase reporter, 8 h; 100% = twice DMSO control signal. activation, % at 9 µM. 300,000 compounds, 1.7% hits. AID 504408, 2011;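 active = mean replicate activation of at least 50% with a set share of replicates each reaching 50%; inconclusive = only one of those two conditions met; inactive = mean below 50% and too few replicates reaching it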;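 also: 0% = median of the neutral control wells and 100% = twice that signal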
esBAF inh – Bmi1 luciferase reporter increase in mESCs, primary screen, esBAF inhibitor project, mouse ES cells, Bmi1 luciferase knock-in, single point. 24 h; 100% = twice the neutral-well signal. reporter increase, % at 12.5 µM. 350,000 compounds, 2% hits. AID 602393, 2012; in the data active = activation above about 40%; inconclusive = no clear call, values can overlap the other calls;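 also: 0% = median of the plate's neutral control wells and 100% = double that signal; a rise in the Bmi1 reporter signal indicates esBAF inhibition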
MITF TRPM1 HTS – activators of MITF-driven TRPM1 promoter reporter, primary screen, cell-based, SK-MEL-5, luciferase, single point | SK-MEL-5 TRPM1-promoter luciferase, 24 h; % of positive control, neutral wells = 0 | activation, % at 12.5 µM | 300,000 compounds, 0.75% hits;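 active = mean activation of at least 80% with every replicate also reaching 80%; inconclusive = mean reaches 80% but some replicate falls short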;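 also: 0% = neutral control wells and 100% = parthenolide positive control wells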
Wnt bcat act – Wnt/beta-catenin pathway activators, primary screen, cell-based, plate reader, single point; Wnt/beta-catenin reporter cell assay, activator; activation, % at 9.35 µM; 300,000 compounds, 1.2% hits; in the data active = activation above about 30%, passing the limit was not always enough; inconclusive = no clear call, values can overlap the other calls;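 also: 0% = neutral control wells and 100% = positive control wells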
HSF1 inh – HSF1 inhibitors in luciferase reporter cells, primary screen, cell-based, NIH3T3, luminescence. 300,000 compounds, 0.77% hits. AID 2098, 2009. NIH3T3-HGL HSE-luciferase, MG132-induced, luminescence 8 h; hits give low values. activity change, negative = inhibition, % at 7.5 µM (by protocol);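 active = more than half of replicate wells show activity change below -50%, luminescence cut by over half; inconclusive = some wells, but at most half, below -50%; inactive = no replicate well below -50%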;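 also: luciferase reports HSF-1 transcriptional activity via heat shock element; 0% = median of DMSO wells and -100% = zero luminescence signal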
* = called active by the depositor; ? = inconclusive; nt = no result shown.

SMILES	HSF1 activator	esBAF inh	MITF TRPM1 HTS	Wnt bcat act	HSF1 inh
CC1(CC(=O)Nc2ccccc2)NC(=S)N(c2ccccc2)N1 (stereo not drawn)	7.1	29.2*	9.6	3.1	4.7
O=C(NCCN1CCN(C(=O)c2ccc(Br)cc2)CC1)c1ccc(Br)cc1	67.8*	9.0	-4.1	0.8	42.5
CCOC(=O)c1ccc(NC(=O)CC2SCCNC2=O)cc1 (stereo not drawn)	9.7	22.4	nt	40.5*	8.3
Cc1noc(C)c1NC(=O)N(C)C[C@@H]1Oc2ccc(NC(=O)Nc3cccc4ccccc34)cc2C(=O)N([C@H](C)CO)C[C@H]1C	nt	2.2	nt	nt	nt
Cc1ccc(/C=N/Nc2nnc(Cl)c3ccccc23)cc1	64.6*	20.3	9.9	-6.4	34.1
Cc1ccc(NC(=S)NC2CC3CCC(C2)N3Cc2ccco2)cc1C (stereo not drawn)	-87.4	-14.5	-6.6	0.3	-83.9*
C[C@H](CO)N1C[C@H](C)[C@@H](CN(C)C(=O)Nc2ccccc2)OCCCC[C@H](C)Oc2ccc(NC(=O)c3ccccc3)cc2C1=O	nt	1.8	nt	nt	nt
Cc1cccc2c1-c1sc(C(=O)Nc3cccnc3)cc1CO2	1.4	49.8*	63.6	-1.2	5.7
O=C(COc1cccc(Cl)c1Cl)Nc1ccc2c(c1)CCC2	6.7	nt	24.8	8.1	4.4
O=C(N[C@H]1CC[C@@H](CCNS(=O)(=O)c2ccc(Cl)cc2)O[C@H]1CO)c1ccccn1	nt	5.4	nt	nt	nt
CC(=O)N/C(N)=N/c1nc2cc(C)ccc2o1	44.6	nt	nt	17.6	17.9
COCC(=O)N(C)C[C@H]1Oc2cc(-c3ccc(OC)cc3)ccc2S(=O)(=O)N([C@H](C)CO)C[C@@H]1C	nt	0.8	nt	nt	nt
CCN(Cc1ccncc1)C(=O)c1ccco1	-4.3	nt	-10.6	-2.4	-3.8
CC(C)(C)C(=O)NC(=S)Nc1sc2c(c1C#N)CCCCC2	31.2	nt	28.4	nt	29.2
c1ccc2c(c1)oc1c(NCC3CCCO3)ncnc12 (stereo not drawn)	17.5	38.3	16.6	53.9*	5.9
Nc1ccc(Nc2nc(-c3ccncc3)cs2)cc1	18.3	34.5	120.2*	9.8	-0.3
O=C([C@@H]1[C@@H](CO)[C@@H]2Cn3c(ccc(C4=CCCC4)c3=O)[C@@H]2N1Cc1nccs1)N1CCOCC1	nt	-10.7	nt	nt	nt
CC1(C(=O)OCC(=O)Nc2ccc3ccccc3c2)CC1(Cl)Cl (stereo not drawn)	66.0*	13.5	31.4	2.8	29.1
CNc1oc(/C=C/c2ccccc2)nc1C#N	-1.6	nt	59.7	nt	-3.6
Cc1noc(C)c1NC(=O)N(C)C[C@H]1Oc2c(NC(=O)Nc3ccc(F)cc3)cccc2C(=O)N([C@H](C)CO)C[C@@H]1C	nt	-0.7	nt	nt	nt
CCC(=O)Nc1sc2c(c1C#N)CCCCC2	13.7	34.9	49.1	nt	16.2
COc1ccc2c(c1)C1OCCC1C(c1ccco1)N2 (stereo not drawn)	55.6*	nt	58.0	nt	30.9
CN(C)S(=O)(=O)N1CCc2ccc(NC(=O)c3ccccc3Cl)cc2C1	-10.9	8.9	15.4	1.8	-4.9
CN(C(=O)CSc1nc(-c2ccccc2)cs1)C1CCS(=O)(=O)C1 (stereo not drawn)	0.7	8.0	-0.5	nt	12.6
COc1ccc(C)cc1NC(=O)CNC(=O)c1sc2ccccc2c1Cl	-8.8	-3.7	-13.2	-0.6	-3.8
SMILES	HSF1 activator	esBAF inh	MITF TRPM1 HTS	Wnt bcat act	HSF1 inh
CCOC(=O)c1cnc2cc(-c3ccc(Cl)cc3)nn2c1N	18.0	67.5*	149.3*	21.0	16.4
CN(Cc1cccc(F)c1)C(=O)CNS(=O)(=O)c1ccc2ccccc2c1	63.1*	3.5	3.0	-1.6	29.4
COc1ccc(C(CC(=O)c2ccccc2)CC(=O)c2ccccc2)cc1	7.1	nt	nt	-0.6	1.6
O=C(CSc1nc2ccccc2n1S(=O)(=O)c1ccccc1)N1CCCCC1	-57.5	7.2	nt	-0.9	-56.0*
CO[C@@H]1CN(C)C(=O)c2cc(NS(C)(=O)=O)ccc2OC[C@@H](C)N(S(=O)(=O)CC(F)(F)F)C[C@H]1C	nt	2.2	nt	nt	nt
COc1ccc(C(=O)NNC(=S)NC(=O)c2cccs2)cc1	-72.5	nt	-7.2	-6.4	-74.4*
CO[C@H]1CN(C)C(=O)c2ccc(NC(=O)C3CCOCC3)cc2OC[C@@H](C)N(C(C)=O)C[C@H]1C	nt	0.8	nt	nt	nt
COc1ccc(OC(=O)N(C)C[C@@H]2OCc3ccccc3-c3ccccc3C(=O)N([C@H](C)CO)C[C@@H]2C)cc1	nt	2.0	nt	nt	nt
O=C(Cn1cc(C(=O)c2ccco2)c2ccccc21)Nc1ccccc1	11.6	0.1	-0.5	nt	-1.5
COc1ccc(NC(=O)N(C)C[C@H]2Oc3ncc(C#CCC(C)C)cc3C(=O)N([C@H](C)CO)C[C@@H]2C)cc1	nt	-1.2	nt	nt	nt
CC(C)Nc1nc(Cl)nc(Nc2ccccc2)n1	18.4	60.5*	44.2	9.8	14.3
CCC(C)n1c(SC(C)C#N)nc2ccccc2c1=O (stereo not drawn)	-88.5	-2.7	-16.0	-3.3	-85.0*
Cc1cccc(NC(=O)CC2SC(=O)N(c3ccccc3)C2=O)c1 (stereo not drawn)	31.0	15.4	-0.4	nt	16.4
O=C(Nc1cccc(Cl)c1)N1CCCC1	0.1	-2.6	nt	nt	-6.0
CCOCC(=O)N1CCc2ccccc21	29.5	4.9	-9.8	nt	7.2
Cc1ccc(C#N)c(SCc2nnc(-c3ccc(Cl)cc3)o2)n1	-85.7	-66.7	-44.1	nt	-84.0*
CCC(=O)N1C[C@H](C)[C@H](OC)CN(C)C(=O)c2ccc(NC(=O)c3ccccc3)cc2OC[C@@H]1C	nt	3.5	nt	nt	nt
O=C(Nc1nccs1)c1ccc2ccccc2c1	41.9	6.7	47.3	21.7	35.1
O=c1[nH]c(COc2ccc(Cl)cc2Br)nc2ccccc12	60.6*	nt	71.0	27.2	39.3
COc1ccc(NC(=O)Cc2ccccc2)cc1	12.9	56.9*	22.6	36.0*	10.4
C[C@H](CO)N1C[C@H](C)[C@@H](CN(C)C(=O)Nc2ccc(F)cc2)Oc2ccc(NC(=O)C3CC3)cc2CC1=O	nt	-5.1	nt	nt	nt
CCOC(=O)N1CCN(C(=O)CSc2ncnc3sccc23)CC1	nt	7.6	0.9	-3.0	nt
O=C(NC(=S)N1CCN(c2ccc(Cl)cc2[N+](=O)[O-])CC1)c1cccs1	-67.8	nt	10.3	nt	-65.6*
O=C(C=Cc1ccco1)c1ccc2ccccc2c1	nt	nt	57.6	61.2*	nt
CO[C@H]1CN(C)C(=O)c2ccc(NC(=O)Nc3ccccc3F)cc2OC[C@@H](C)N(C(C)=O)C[C@H]1C	nt	2.2	nt	nt	nt
COc1ccc(C(=O)c2cc3cccc(OC)c3o2)cc1	39.9	59.7*	51.9	9.8	16.4
